Among the data in PubChem BioAssay (NCATS) are Potency values, retold here.

Holding throughout (assay): qHTS profiling for inhibitors of Plasmodium falciparum proliferation (AID 504749); also: nearly all actives have a fitted effect of over 60% in size
Common to all, as to conditions: P. falciparum in erythrocytes, SYBR Green DNA, 72 h; series mostly up to 28.7 µM
(In general: Quantitative high-throughput screening tests each substance at several concentrations.)

For test [1], the system named is CP286. The method, boiled down:
(§1)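 Three-day growth assay of blood-stage parasites in erythrocytes (0.3% parasitemia, 2.5% hematocrit) at 37 C, 5% CO2, quantified by SYBR Green DNA staining after overnight detergent lysis.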

For test [2], the system named is CP315. The method, boiled down: as §1
Test [3] deals with CP325. The method, boiled down: as §1
In test [4] the test system is CP329. The method, boiled down:
as §1

Test [5] concerns DIV14. Summed up:
as §1

The test system of test [6] is DIV17. The method, boiled down: as §1
For test [7], the system named is DIV30. The method, boiled down: as §1
The test system of test [8] is Dd2. The method, boiled down: as §1
The subject of test [9] is ECU. Summed up: as §1
Test [10] concerns FAB9. Summed up: as §1
The test system of test [11] is GB4. Summed up:
as §1

Test [12] relates to HB3. The method, boiled down: as §1
The subject of test [13] is ICS. The method, boiled down:
as §1

The test system of test [14] is JCK. Summed up:
as §1

Test [15] has as its system CP269. Summed up:
as §1

For test [16], the system named is CP291. Summed up:
as §1

Test [17] deals with CP297. The method, boiled down: as §1
In test [18] the test system is CP305. Summed up: as §1
Test [19] has as its system CP335. Summed up:
as §1

The subject of test [20] is DFO2036. Summed up: as §1

Inconclusive results are not listed. Activity calls are given as the source filed them. Calls follow the shape of the dose curve; as a rule, active = well fitted inhibition curve with a large enough effect; inconclusive = small, poorly fitted or top-dose-only effect; inactive = flat fitted curve, though single readings scatter.
Potency is read from the fitted curve at half-maximal effect.

`Oc1ccc(Cl)cc1Cc1ccccc1`: the Potency result in test [1], in test [2], in [3], in [4] and in [10] was “inactive” each time. Moreover, the Potency in test [5] was 7.57 µM (active); in test [6] it was 7.57 µM (active); in test [7], 10.7 µM (active); in test [8], 10 µM (active); in [9] it was 11.2 µM (active); in test [11] it was 8.49 µM (active). Besides, the Potency in test [12] was 12.6 µM (active); in test [13], 2 µM (active).
Take `Cc1cccc(C)c1NC1=NCCCS1`: the Potency entry in test [2], in test [9], in test [10], in test [12] and in [14] was “inactive” in each case. Besides, the Potency in test [8] is 12.6 µM (active); in [11] it was 8.49 µM (active); in test [13], 12.6 µM (active).
Take `CC(C)=CC1C(C(=O)OCc2cccc(Oc3ccccc3)c2)C1(C)C` (centres undefined): the Potency result in [15], in test [16], in test [17], in test [18], in test [2] and in [3] was “inactive” each time. Also, the Potency result in test [4], in [19], in [20], in test [5], in [6] and in test [9] was “inactive” in each case. For the same compound, the Potency entry in test [10], in [11], in test [12] and in test [14] was “inactive” throughout.
Turning to `CN1C[C@H](CNC(=O)OCc2ccccc2)C[C@@H]2c3cccc4c3c(cn4C)C[C@H]21`, the Potency was 8.91 µM (active) in test [1]; 6.75 µM (active) in test [19]; 8.91 µM (active) in [20]; 8.49 µM (active) in test [5]; 15.1 µM (active) in [6]; 15.1 µM (active) in [7]. Also, the Potency in [8] was 7.94 µM (active); in test [9], 11.2 µM (active); in test [11] it was 8.49 µM (active); in test [13] it was 7.08 µM (active). In addition, the Potency result in test [10] and in test [14] was “inactive” in each case.
Consider `O=[N+]([O-])c1cc([As](=O)(O)O)ccc1O`, for which the Potency in test [16] is 5.1 µM (active); in test [19], 4.55 µM (active); in [20], 3.55 µM (active); in test [7], 5.73 µM (active); in test [8], 3.55 µM (active); in test [9], 3.16 µM (active). Moreover, the Potency in [10] was 3.55 µM (active); in test [11] it was 4.55 µM (active); in test [12], 3.16 µM (active); in [13] it was 3.16 µM (active).
With `CC(CCc1ccccc1)NC(C)C(O)c1ccc(O)cc1` (centres undefined), the Potency entry in test [2], in test [20], in test [9], in test [10], in [12] and in test [13] was “inactive” each time. In addition, the Potency result in [14] is “inactive”. Further, the Potency in [5] was 9.53 µM (active); in test [8] it was 11.2 µM (active).
In the case of `Clc1cccc(N2CCNCC2)c1`, the Potency entry in test [15], in test [1], in test [16], in test [18], in test [2] and in test [3] was “inactive” each time. In addition, the Potency result in [4], in [20], in test [7], in [9], in test [10] and in [12] was “inactive” in each case. For the same compound, the Potency result in [13] and in test [14] was “inactive” throughout.
Regarding `CCN(CC)CCN1C(=O)CN=C(c2ccccc2F)c2cc(Cl)ccc21`, the Potency result in test [15], in test [1], in test [17], in [18], in test [2] and in test [3] was “inactive” each time. Further, the Potency result in [20], in [6], in test [7], in test [9], in test [10] and in [12] was “inactive” each time. Moreover, the Potency result in [14] was “inactive”.
Turning to `Fc1ccc(C(OCCN2CCN(CCCc3ccccc3)CC2)c2ccc(F)cc2)cc1`, the Potency was 15.1 µM (active) in test [15]; 11.2 µM (active) in test [1]; 10.7 µM (active) in [16]; 10.7 µM (active) in test [18]; 15.1 µM (active) in test [3]; 9.53 µM (active) in [19]. Also, the Potency in test [20] is 11.2 µM (active); in test [5], 10.7 µM (active); in test [6], 10.7 µM (active); in [9], 10 µM (active); in [11] it was 15.1 µM (active); in test [12] it was 8.91 µM (active). For the same compound, the Potency in [13] was 3.55 µM (active); in test [14], 11.2 µM (active).
`O=c1[nH]c2ccccc2n1C1CCN(CCCC(c2ccc(F)cc2)c2ccc(F)cc2)CC1`: the Potency in test [1] was 11.2 µM (active); in [19] it was 13.5 µM (active); in test [8], 7.94 µM (active); in test [12] it was 10 µM (active); in test [13], 14.1 µM (active). Also, the Potency entry in [16], in [18], in test [4], in test [20], in test [5] and in test [6] was “inactive” throughout. The Potency entry in test [7], in [9], in [10], in [11] and in [14] was “inactive” in each case.
As for `CCN(CC)CCOC(=O)C(O)(c1ccccc1)c1ccccc1`, the Potency result in test [15], in [1], in test [16], in [18], in test [2] and in [3] was “inactive” each time. Besides, the Potency entry in test [4], in test [20], in test [6], in test [7], in test [8] and in test [9] was “inactive” in each case. Also, the Potency result in test [10], in [11], in test [12], in [13] and in test [14] was “inactive” each time.
Turning to `CCN(C(C)=O)c1cccc(-c2ccnc3c(C#N)cnn23)c1`, the Potency entry in test [15], in [1], in test [16], in [18], in [2] and in [3] was “inactive” each time. In addition, the Potency result in [4], in [19], in [20], in test [6], in test [7] and in test [8] was “inactive” in each case. The Potency result in test [9], in test [10], in [11], in test [12], in [13] and in test [14] was “inactive” in each case.
For the compound `CC(C)(N)Cc1ccc(Cl)cc1`, the Potency entry in test [15], in test [1], in test [16], in test [2], in test [3] and in test [20] was “inactive” throughout. In addition, the Potency result in test [6], in test [7], in [9], in test [10], in [12] and in test [13] was “inactive” throughout. For the same compound, the Potency in [11] was 8.49 µM (active).
As for `C[C@]12C/C(=C/O)C(=O)C[C@@H]1CC[C@@H]1[C@@H]2CC[C@@]2(C)[C@H]1CC[C@]2(C)O`, the Potency result in test [15], in test [1], in [17], in test [18], in test [2] and in [3] was “inactive” in each case. Moreover, the Potency entry in test [4], in test [19], in [20], in [7], in test [8] and in test [9] was “inactive” in each case. The Potency result in test [10], in [11], in test [12] and in test [14] was “inactive” in each case.
`Cc1ccc(-c2nc3ccc(C)cn3c2CC(=O)N(C)C)cc1`: the Potency result in test [15], in test [1], in [16], in [18], in test [2] and in test [3] was “inactive” each time. Moreover, the Potency result in test [4], in test [19], in test [5], in [6], in test [7] and in test [8] was “inactive” each time. For the same compound, the Potency result in test [9], in test [10], in test [11], in [12], in [13] and in [14] was “inactive” throughout.
For `CC(C)NCC(O)c1ccccc1Cl` (centres undefined), the Potency in test [1] is 10 µM (active); in test [17], 15.1 µM (active); in test [5] it was 6.75 µM (active); in test [6] it was 6.75 µM (active); in test [8] it was 11.2 µM (active); in test [9] it was 7.94 µM (active). In addition, the Potency was 8.49 µM (active) in [11] and 4.47 µM (active) in [13]. Moreover, the Potency result in test [2], in [4] and in [10] was “inactive” throughout.
Turning to `COc1ccc(C(CN(C)C)C2(O)CCCCC2)cc1` (centres undefined), the Potency entry in test [15], in [1], in test [16], in test [18], in [2] and in [4] was “inactive” each time. Further, the Potency result in [20], in [5], in test [7], in test [9], in test [10] and in test [12] was “inactive” in each case. The Potency result in test [13] and in test [14] was “inactive” throughout.
As to `Cc1ccc(S(=O)(=O)N[C@@H](CCCCN)C(=O)CCl)cc1`, the Potency result in test [15], in test [17], in [2], in test [7] and in [10] was “inactive” throughout. Also, the Potency in test [13] is 12.6 µM (active).
Take `COc1ccc(C(=O)c2c(C)n(CCN3CCOCC3)c3ccccc23)cc1`: the Potency entry in test [15], in test [1], in test [16], in [17], in test [18] and in test [2] was “inactive” each time. For the same compound, the Potency entry in test [3], in test [4], in test [19], in test [20], in test [7] and in test [8] was “inactive” each time. In addition, the Potency result in test [9], in test [10], in test [12] and in test [14] was “inactive” in each case.
